Experimental findings from PubChem BioAssay (NCATS) are described below.

Molecules are shown by their SMILES. Values joined by “and” are separate entries in the source; they are usually repeats but may differ in a detail not shown here. Equal values may be shown once. Results filed as inconclusive are left out. Active and inactive are the calls of the source. Unless noted, calls come from the whole dose curve; as a rule, active = well fitted curve in the direction sought with a large enough effect; inconclusive = small, poorly fitted or top-dose-only effect, or another doubt; inactive = no such curve, though single readings can be large; an effect the other way counts as inactive or inconclusive.

The nature of experiment [1]: qHTS Assay for Identifying Gametocytocidal Compounds (AID 743244).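 For max response: % is set by controls: 0 for no effect and ±100 for the full control effect; actives lower the fluorescent signal which means gametocytes are killed.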 Note: potency is the fitted concentration of half-maximal effect. Conditions: P. falciparum 3D7 stage III-V gametocytes, alamarBlue, 72 h; max response: stronger effect = lower value. Summed up:
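In this qHTS viability screen, late-stage 3D7 gametocytes are incubated with compound for 72 h, then with alamarBlue for 24 h; reduced resorufin fluorescence marks killing.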
For orientation: qHTS replaces the single test concentration by a dilution series.

The nature of experiment [2]: qHTS profiling for inhibitors of Plasmodium falciparum (3D7) proliferation (AID 743322; call rule not given here;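 note: infected erythrocytes exposed to compound for 72 h before lysis; 100% = DMSO vehicle wells and 0% = 0.29 µM artemisinin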). Particulars: P. falciparum 3D7 proliferation; at 28.7 µM (top of the series) unless noted. In short, it runs like this: (§1)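 Erythrocytes infected with P. falciparum (0.3% parasitemia, 2.5% hematocrit) incubated with compounds 72 h at 37 C, 5% CO2. Lysis with saponin/Triton buffer containing SYBR Green I, overnight at room temperature in the dark; DNA fluorescence (485/535 nm) normalised to 0.29 uM artemisinin and DMSO.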

A short description of experiment [3]: qHTS profiling for inhibitors of Plasmodium falciparum (DD2) proliferation (AID 743323; call rule not given here). Conditions: lower = more inhibition; at 28.7 µM (top of the series) unless noted. In short, it runs like this: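 Parasite proliferation measured via DNA-dye fluorescence, as uninfected erythrocytes lack DNA. Cultures at 0.3% parasitemia and 2.5% hematocrit incubated 72 h with compound; signal scaled between vehicle and 0.29 uM artemisinin wells.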

Experiment [4] in a line: qHTS profiling for inhibitors of Plasmodium falciparum (HB3) proliferation (AID 743324).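 Note: 100% = DMSO vehicle wells and 0% = artemisinin-treated control wells.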 Conditions: Plasmodium falciparum HB3 blood-stage proliferation; at 28.7 µM (top of the series) unless noted. In short, it runs like this: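 P. falciparum HB3 grown in erythrocytes (0.3% parasitemia, 2.5% hematocrit final) with compound for 72 h at 37 C, 5% CO2. Parasite DNA detected by SYBR Green after saponin/triton lysis overnight; normalized to 0.29 uM artemisinin and DMSO.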

Experiment [5] can be described thus: qHTS profiling of the MIPE4 collection as inhibitors of Plasmodium falciparum (3D7) proliferation (AID 743344; call rule not given here). Particulars: P. falciparum 3D7 in erythrocytes, SYBR Green DNA fluorescence, 72 h; at 28.5 µM (top of the series) unless noted. In short, it runs like this:
as §1

A short description of experiment [6]: qHTS profiling of the MIPE4 collection as inhibitors of Plasmodium falciparum (DD2) proliferation (AID 743345; call rule not given here). Conditions: P. falciparum Dd2 in erythrocytes, SYBR Green DNA, 72 h; at 28.5 µM (top of the series) unless noted. Summed up:
as §1

The nature of experiment [7]: qHTS profiling of the MIPE4 collection as inhibitors of Plasmodium falciparum (DD2) proliferation (Rep 2) (AID 743346; call rule not given here). Conditions: P. falciparum Dd2 in erythrocytes, SYBR Green DNA, 72 h; at 28.5 µM (top of the series) unless noted. Summed up: as §1
A short description of experiment [8]: qHTS profiling of the MIPE4 collection as inhibitors of Plasmodium falciparum (HB3) proliferation (AID 743347; call rule not given here;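 note: plate controls were DMSO vehicle wells for no effect and artemisinin wells for full effect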). Particulars: P. falciparum HB3 in erythrocytes, SYBR Green DNA, 72 h; at 28.5 µM (top of the series) unless noted. In short, it runs like this:
as §1

The nature of experiment [9]: Cell Proliferation Assay Versus the ED40515 IL2 Dependent ATL cell lines (AID 1053195; calls by dose curve). Conditions: ED40515 IL2-dependent ATL cells. In short, it runs like this: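 IL2-dependent ED40515 ATL cells grown with IL2, 1000 cells/well in phenol red-free RPMI + 5% FBS, exposed 48 hours at 37C. Viability by CellTiter-Glo luminescence after 15 min at RT; 9.2 uM bortezomib as control.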

Experiment [10] is described as follows: High-throughput drug toxicity screening in the BPDCN cell line Gen2.2 (AID 1224824; call rule not given here;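 note: cells exposed to compounds for 48 h before reading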). Conditions: Gen2.2 BPDCN cells; at 45.8 µM (top of the series) unless noted. Summed up:
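Gen2.2, 500 cells/well, phenol red-free RPMI/10% FBS/Pen-Strep; 48 h cpd, 37 °C/5% CO2; CTG lum, 15 min RT. Norm: DMSO = 100%, bortezomib 9.2 uM final = 0%.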

Experiment [11] is described as follows: High-throughput drug toxicity screening in the BPDCN cell line Cal-1 (AID 1224825; call rule not given here). Particulars: Cal-1 BPDCN cell viability, qHTS; at 45.8 µM (top of the series) unless noted. Summed up: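 500 Cal-1 cells/well, RPMI + glutamine + 10% FBS (phenol red-free); cpd added by pin tool; 48 h, 37C, 5% CO2; CTG 15 min RT, lumi read. Normalised: DMSO 100%, bortezomib 9.2 uM 0%.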

The nature of experiment [12]: qHTS assay for measurement of the activity of small molecule inhibitors on Zika virus induced Caspase-3 activity in human iPSC derived neural progenitor cells (hNPCs) (AID 1224857). Note: % of control where 0% means no effect; nearly all actives have a fitted effect of over 65% in size. In short, it runs like this: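 In medium with heparin 2 ug/ml and cyclopamine 2 uM, hNPCs (350 cells/well) received compound for one hour and then Zika virus at 2 FFU/cell; caspase activity was measured by Caspase-Glo 3/7 luminescence 6 h post-infection.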

Experiment [13] is described as follows: qHTS assay for measurement of the activity of small molecule inhibitors on Zika virus induced Caspase-3 activity in human astrocytoma cells (AID 1224859).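 Note: plate controls were ZIKV-infected untreated cells for no effect and uninfected cells for full effect.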 In short, it runs like this: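 A cell-based luminescent caspase-3/7 assay used SNB-19 cells infected with ZIKV (2 FFU/cell) for 6 h following 1 h compound pretreatment.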
Experiment [14] is described as follows: qHTS Screen of the MIPE 4.0 Collection Against Ewings Sarcoma (RDES) (AID 1259252). Note: nearly all actives have a fitted effect of over 35% in size. Note: potency is the fitted concentration of half-maximal effect. Summed up: (§2)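 CellTiter-Glo luminescence after 48 h compound exposure (titration) gave viability; percent activity used DMSO-treated cells as no inhibition and medium-only wells as full inhibition. Cells grown in RPMI/5% FBS, dosed 4 h post-seeding.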
The nature of experiment [15]: qHTS Screen of the MIPE 4.0 Collection Against Ewings Sarcoma (TC71) (AID 1259253). Note: nearly all actives have a fitted effect of over 40% in size. Note: potency is the fitted concentration of half-maximal effect. Summed up:
as §2

Experiment [16] can be described thus: qHTS Screen of the MIPE 4.0 Collection Against Ewings Sarcoma (EW8) (AID 1259255).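 For viability: 100% = DMSO-treated cells and 0% = medium-only wells without cells.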 Note: nearly all actives have a fitted effect of over 35% in size. Note: potency is the fitted concentration of half-maximal effect. In short, it runs like this:
as §2

A short description of experiment [17]: Cell Proliferation Assay Versus the ED40515 IL2 Independent ATL cell lines (AID 1053194; calls by dose curve). Particulars: ED40515 IL2-independent ATL cells. Summed up: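 Log-phase ED40515 cells grown without IL-2, 1000 cells/well in phenol red-free RPMI with 5% FBS, exposed to drugs 48 h at 37C. Viability read as CellTiter-Glo luminescence after 15 min at RT; DMSO and 9.2 uM bortezomib as controls.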

Experiment [18] addresses Hexokinase-4 (Homo sapiens) + Glucokinase regulatory protein (Homo sapiens) (UniProt P35557+Q14397). Briefly: qHTS assay for inhibitors of recombinant human GCK-GKRP interaction: HTRF assay (AID 743207).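 Note: 0% = DMSO with GCK present and -100% = DMSO wells lacking GCK.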 Summed up: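 Steps: dispense GCK–GKRP complex (5 nM each, GST- and FLAG-tagged) with 2 uM S6P; pin in compounds; add XL665/Eu-cryptate-labelled antibodies; incubate 60 min at room temperature; read time-resolved FRET at 665 and 615 nm.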

Chain of Hexokinase-4 (Homo sapiens) + Glucokinase regulatory protein (Homo sapiens) (P35557 whole entry, looked up): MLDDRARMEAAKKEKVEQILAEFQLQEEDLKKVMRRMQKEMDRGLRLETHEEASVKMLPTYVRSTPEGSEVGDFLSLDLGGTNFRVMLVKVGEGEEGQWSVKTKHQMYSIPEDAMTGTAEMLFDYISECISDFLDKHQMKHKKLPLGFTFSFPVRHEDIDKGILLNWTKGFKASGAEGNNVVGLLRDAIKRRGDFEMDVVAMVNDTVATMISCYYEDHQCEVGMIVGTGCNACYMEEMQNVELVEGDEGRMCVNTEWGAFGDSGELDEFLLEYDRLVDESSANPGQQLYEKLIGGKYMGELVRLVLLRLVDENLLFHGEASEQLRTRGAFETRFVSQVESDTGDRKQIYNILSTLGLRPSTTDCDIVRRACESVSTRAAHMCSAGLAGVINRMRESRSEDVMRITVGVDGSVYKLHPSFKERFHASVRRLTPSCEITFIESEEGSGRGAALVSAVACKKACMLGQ
Chain of Hexokinase-4 (Homo sapiens) + Glucokinase regulatory protein (Homo sapiens) (Q14397 whole entry, looked up): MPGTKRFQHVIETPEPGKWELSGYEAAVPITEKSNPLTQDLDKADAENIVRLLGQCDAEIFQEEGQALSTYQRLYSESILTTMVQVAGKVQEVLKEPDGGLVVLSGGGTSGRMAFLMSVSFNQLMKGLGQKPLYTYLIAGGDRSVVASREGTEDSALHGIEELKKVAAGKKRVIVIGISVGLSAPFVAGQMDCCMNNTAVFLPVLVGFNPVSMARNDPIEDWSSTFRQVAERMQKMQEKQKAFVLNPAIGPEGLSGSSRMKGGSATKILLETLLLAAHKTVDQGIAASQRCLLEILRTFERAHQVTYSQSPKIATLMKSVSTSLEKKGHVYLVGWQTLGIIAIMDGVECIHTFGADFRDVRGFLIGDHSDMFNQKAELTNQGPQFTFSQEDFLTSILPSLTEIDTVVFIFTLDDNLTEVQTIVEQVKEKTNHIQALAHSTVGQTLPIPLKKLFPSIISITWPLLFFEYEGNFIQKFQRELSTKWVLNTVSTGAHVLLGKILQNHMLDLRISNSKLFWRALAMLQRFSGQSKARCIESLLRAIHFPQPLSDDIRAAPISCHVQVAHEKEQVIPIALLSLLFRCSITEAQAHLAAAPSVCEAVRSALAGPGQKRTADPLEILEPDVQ

Turning to `S=C(NCc1ccc2c(c1)OCO2)N1CCN(c2ncnc3c2oc2ccccc23)CC1`, in experiment [1], the max response was -9.54% (inactive). The molecule also gave a remaining parasite growth % (stronger effect = lower value) in experiment [2] of 75.4%. Moreover, in experiment [3], the activity, percent of control was 87.1%. Besides, in experiment [4], the remaining proliferation (% of control), lower = more inhibition amounted to 28.7%. The molecule also came in with a parasite growth, % of DMSO control in experiment [5] of 20.8% [at 57.5 µM]. Further, in experiment [6], the parasite growth remaining, % of DMSO control (lower = more inhibition) is 66.7% [at 57.5 µM]. The parasite growth, % of control (lower = inhibition) in experiment [7] is 63.5% [at 57.5 µM]. Further, the growth, % of control in [8] was determined as 30.4% [at 57.5 µM]. The Potency is 0.0662 µM (active) in experiment [9], 1.91 µM (active) in experiment [14], 7.62 µM (active) in experiment [15] and 4.81 µM (active) in experiment [16]. Besides, the cell viability, % of control (lower = more cytotoxic) in experiment [10] came out at 387% [at 92.2 µM]. In [11], this molecule returned a viability (% of control) of 56.7% [at 92.2 µM]. Further, the Potency result in experiment [12] and in experiment [13] was “inactive” in each case.

For the molecule `CO[C@@H]1[C@H](N(C)C(=O)c2ccccc2)C[C@H]2O[C@]1(C)n1c3ccccc3c3c4c(c5c6ccccc6n2c5c31)C(=O)NC4`, the values for the Potency in experiment [1] and in [17] were 5.9 µM (active) and 0.743 µM (active), respectively. Besides, the cell viability, % of control (lower = more cytotoxic) in [10] worked out at 21.1%. The viability (% of control) in experiment [11] was determined as 14.1%.

Take `CCOC(=O)C1=C[C@]2(CC)CCCN3CCc4c(n1c1ccccc41)[C@@H]32`: in [18], the result was inactive. Further, in experiment [1], the max response is -1.66% (inactive). Besides, the parasite growth, % of DMSO control in [5] was 5.46% and 17.8%. In experiment [6], the parasite growth remaining, % of DMSO control (lower = more inhibition) is 8.67% and 83.7%. Further, the parasite growth, % of control (lower = inhibition) in [7] is 35.2% and 34.2%. For the same molecule, in experiment [8], the growth, % of control was 10% and 13.6%. Further, in experiment [10], the cell viability, % of control (lower = more cytotoxic) was 13.3%. For the same molecule, the viability (% of control) in experiment [11] came to 2.19%. In addition, the Potency entry in experiment [12] and in experiment [13] was “inactive” each time. Further, the Potency was 23.5 µM (active) in [14], 20.9 µM (active) in [15] and 18.7 µM (active) in experiment [16].

On to `CCOC(=O)N1CCC(=C2c3ccc(Cl)cc3CCc3cccnc32)CC1`, for which, in experiment [18], the result was inactive. In experiment [5], this molecule gave a parasite growth, % of DMSO control of 14.5%. Also, the parasite growth, % of control (lower = inhibition) in [7] is 28.5%. Besides, the growth, % of control in experiment [8] stood at 13.8%. Besides, the cell viability, % of control (lower = more cytotoxic) in [10] was 186%. For the same molecule, the viability (% of control) in experiment [11] amounted to 87.3%. Besides, the Potency result in experiment [12] and in experiment [13] was “inactive” in each case. For the same molecule, the Potency in [14], in experiment [15] and in experiment [16] was 26.4 µM (active) each time.

On to `O=C(Nc1nc2ccccc2n1CCN1CCOCC1)c1cccc([N+](=O)[O-])c1`, for which the outcome in experiment [18] was inactive. The parasite growth, % of control (lower = inhibition) in [7] came out at 17.9%. Besides, the cell viability, % of control (lower = more cytotoxic) in experiment [10] is 43.3%. The viability (% of control) in experiment [11] stood at 4.89%. The Potency result in experiment [12] and in [13] was “inactive” throughout. For the same molecule, the Potency in [14] was 20.9 µM (active); in [15], 23.5 µM (active); in experiment [16], 20.9 µM (active).

For the molecule `CCN(CC)CCCC(C)Nc1ccnc2cc(Cl)ccc12` (stereo unspecified), the outcome in [18] was inactive. For the same molecule, the remaining parasite growth % (stronger effect = lower value) in [2] came to 0.37%. Moreover, in experiment [3], the activity, percent of control was determined as 2.54%. This molecule gave a remaining proliferation (% of control), lower = more inhibition in experiment [4] of 0.178%. Moreover, the parasite growth, % of DMSO control in experiment [5] came to 19.3%. The molecule further showed a parasite growth remaining, % of DMSO control (lower = more inhibition) in experiment [6] of 10.1%. Besides, in [7], the parasite growth, % of control (lower = inhibition) stood at 15.1%. This molecule also had a growth, % of control in [8] of 41.8%. Further, in experiment [10], the cell viability, % of control (lower = more cytotoxic) is 103%. This molecule also gave a viability (% of control) in [11] of 21.4%. Also, the Potency entry in experiment [12], in experiment [13], in experiment [14], in [15] and in experiment [16] was “inactive” in each case.

As to `Cc1cn[nH]c1`, in experiment [18], the result was inactive. Besides, the max response in experiment [1] was 28.3% (inactive) and 8.61% (inactive). The same molecule registered a parasite growth, % of DMSO control in [5] of 5.44%. Besides, in [6], the parasite growth remaining, % of DMSO control (lower = more inhibition) turned out to be 10%. In experiment [7], the parasite growth, % of control (lower = inhibition) is 6.63%. In experiment [8], this molecule displayed a growth, % of control of 8.35%. Moreover, the cell viability, % of control (lower = more cytotoxic) in experiment [10] was determined as 120%. This molecule also returned a viability (% of control) in [11] of 55.7%. The Potency entry in experiment [12] and in experiment [13] was “inactive” each time. Moreover, the Potency in experiment [14] is 0.0074 µM (active); in [15], 0.0469 µM (active); in [16], 0.059 µM (active).

As to `NCCc1ccc(O)c(O)c1`, the result in experiment [18] was inactive. This molecule had a parasite growth, % of DMSO control in [5] of 74.8%. In experiment [7], the parasite growth, % of control (lower = inhibition) was 39.7%. Moreover, in experiment [10], the cell viability, % of control (lower = more cytotoxic) is 14.2%. Also, the viability (% of control) in experiment [11] was 25%. Besides, the Potency entry in experiment [12], in experiment [13] and in [14] was “inactive” in each case. Moreover, the Potency in experiment [15] and in [16] was 16.6 µM (active) in each case.
